High-throughput results deposited in PubChem by National Center for Advancing Translational Sciences (NCATS).
p53 reactivation: qHTS assay for re-activators of p53 using a Luc reporter; H1299 p53-A138V BP100-luciferase reporter, luminescence, 24 h; Potency, µM (highest dose often 92.2 µM), hits mostly activators; 320,000 tested, 0.063% active; AID 504706, 2011; further: nearly all actives have a fitted effect of over 45% in size
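p53-null H1299 cells stably carrying temperature-sensitive p53-A138V and a BP100-luciferase reporter were pinned with compounds (4-point, 1:5 series) and held 24 hrs at 37 deg C. Luminescence was read 10 min after detection reagent.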
A549 tox: Nrf2 qHTS screen for inhibitors: counterscreen for cytotoxicity. A549 ARE-Fluc cells, CellTiter-Fluor viability, 18-24 h. Potency, µM (doses to about 46 µM), usual class: inhibitors. 390,000 tested, 0.16% active. AID 504648, 2011
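A549 ARE-Fluc cells in 5% FBS OPTI-MEM, 5000 cells/well, rested 2 h then exposed to compounds in concentration-response for 18-24 h at 37 °C. Viability by CellTiter-Fluor fluorescence (Ex 405/Em 525) after 30 min; luciferase luminescence (BugLite, 15 min, RT) read afterwards.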
IL-2 act: qHTS of IL-2 Activators; IL-2 activation reporter assay, cell-based qHTS; stimulated with anti-CD3/CD4/CD28 beads; in transgenic mouse T cells; activation, % (series mostly up to about 46 µM); 360,000 tested, 0.065% active; AID 652025, 2013; in the data active means activation above about 50%; inconclusive means mostly about 30% to 49%
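First, unstimulated transgenic mouse T cells were exposed to compound for 60 min. Next, anti-CD3/anti-CD4-coated beads with anti-CD28 were added. Finally, after 18 h at 37 degrees C, EGFP and DsRed were imaged.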
Nrf2 activator: qHTS of Nrf2 Activators; AID 624171, 2012; 410,000 tested, 0.31% active; AREc32 ARE-luciferase reporter (MCF7-derived line), luminescence, 24 h; Potency, µM (top dose mostly 46.1 µM), usual class: activators; further: nearly all actives have a fitted effect of over 65% in size
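AREc32 cells carrying an ARE-driven firefly luciferase reporter were seeded at 1000 cells/well in OPTI-MEM with 5% FBS, then exposed to compound for 24 hr at 37 deg C. Luminescence was read with Steady-Glo after 30 min at RT.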
Nrf2 block: Nrf2 qHTS screen for inhibitors | 360,000 tested, 2.1% active | A549 ARE-Fluc reporter, luciferase luminescence, 18-24 h | Potency, µM (doses to about 46 µM), actives largely listed as inhibitors; further: nearly all actives have a fitted effect of over 60% in size
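Quantitative HTS in A549 cells stably bearing an antioxidant response element-firefly luciferase construct. Inhibition of Nrf2-driven transcription was scored by luminescence after 18-24 h of compound exposure at 37 °C.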
BRCA1 expr act: qHTS Assay to Identify Small Molecule Activators of BRCA1 Expression | Potency, µM (doses to about 46.1 µM), usual class: activators | AID 624202, 2012 | MCF7-BRCA1-FFLuc reporter, luminescence, 48 h; response scale: scaled: vehicle 0%, 10 µM genistein 100% | 380,000 tested, 1.1% active; further: nearly all actives have a fitted effect of over 80% in size
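MCF7-BRCA1-FFLuc, 2000 cells/well; 2 h attach, 37 °C/5% CO2; compound 48 h; luciferase substrate 15 min; luminescence end-point. Norm. to genistein 10 microM max activation and DMSO; concentration-response curves fitted.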
A number is an active result; 0 = inactive; ? = inconclusive; - = not tested or not shown; [ ] = dose if it differs, or a comment. Only some compounds are listed: those with a hit (about 3.2% of all), similar ones and a draw of the others. Unless noted, the call rests on the fitted dose curve; in most records, active means well fitted curve in the direction sought with a large enough effect; inconclusive means small, poorly fitted or top-dose-only effect, or another doubt; inactive means no such curve, though single readings can be large; an effect the other way counts as inactive or inconclusive.

SMILES	p53 reactivation	A549 tox	IL-2 act	Nrf2 activator	Nrf2 block	BRCA1 expr act
O=C(Cc1cccs1)N/N=C/c1ccccc1	0	0	0	0	0	0
CC(=O)c1sc(NC(=O)c2ccc3c(c2)OCO3)nc1C	0	0	0	0	0	2.5µM
Cc1ccc(C)c(S(=O)(=O)c2cn(C)c3cc(N4CCCCC4C)c(F)cc3c2=O)c1 (stereo unspecified)	-	0	-	0	0	-
N#C/C(=C/c1ccc(N2CCOCC2)o1)c1ccc(Br)cc1	0	0	0	11µM	0	0
COc1ccc(CCC(=O)OCC(=O)c2c(N)n(CC(C)C)c(=O)n(C)c2=O)cc1	0	0	0	0	23µM	0
CC1CCN(C(=O)c2ccc3c(c2NCCO)C(=O)c2ccccc2C3=O)CC1	0	?	0	0	-	0
COc1ccc(NC(=O)C2CCN(C3=NS(=O)(=O)C(c4ccc(C)c(C)c4)=C3C)CC2)cc1OC	-	0	-	0	?	-
CC(=NNC(=S)N1CC2CCC(CC2)C1)c1cccc(C)n1	-	9.2µM	0	0	?	0
CCN(CC)C(=O)c1cc2c(=O)c3cc(Cl)ccc3oc2nc1C	0	0	0	0	0	?
CCCSc1ncc(Cl)c(C(=O)NCc2ccc(C)cc2)n1	-	0	-	0	0	-
COc1cccc(NC(=O)Cn2nnc(C(=O)NCc3cccs3)c2N)c1	0	0	0	0	0	0
CCOc1ccccc1C1Nc2ccccc2-c2nnc(SCc3ccccc3)nc2O1 (stereo unspecified)	-	0	-	0	0	-
Cc1cccc(OCC(=O)Nc2ccc(OCc3cc(=O)n4cc(C)ccc4n3)cc2)c1	-	0	-	0	-	-
c1ccc2c(c1)[nH]c1c(NCC3CCCO3)ncnc12 (stereo unspecified)	0	0	0	0	14.6µM	0
COc1cc(/C=N\Nc2nc3ccccc3[nH]2)cc(OC)c1OC	0	0	0	0	5.8µM	0
COc1cccc(N2CCN(CC(=O)Nc3nnc(-c4ccccc4)s3)CC2)c1	0	0	0	0	12µM	0
CC(=O)c1ccc(NC(=O)c2ncn(-c3ccccc3)n2)cc1	-	0	-	0	?	-
O=C(N/N=C/c1c[nH]c2ccccc12)c1cc(-c2ccc(-c3ccccc3)cc2)n[nH]1	0	18µM	0	0	?	0
COC(=O)c1cccc(Nc2c(-c3ccc(SC)cc3)nc3nc[nH]n23)c1	-	0	-	0	-	-
CC1=C(C(=O)OCC2CCCCC2)C(c2ccc(Cl)cc2Cl)CC(=O)N1 (stereo unspecified)	-	0	-	0	0	0
Cc1nn(CC(=O)NCCc2ccccc2Cl)c(=O)c2nn(-c3ccccc3)c(C)c12	-	0	-	0	?	-
Cc1ccccc1NC(=O)C1CCN(S(=O)(=O)c2ccccc2)CC1	-	0	-	0	-	-
COC(=O)c1c(NC(=O)c2ccco2)sc(C(=O)N(C)C)c1C	0	0	0	12.6µM	0	0
CC(C)n1cnc2cc(NCc3ccco3)ccc21	0	0	0	0	-	10µM
Cc1cccc(OCC(=O)Nc2c(C(=O)N3CCN(c4ccccc4)CC3)oc3ccccc23)c1	-	0	-	0	?	-
SMILES	p53 reactivation	A549 tox	IL-2 act	Nrf2 activator	Nrf2 block	BRCA1 expr act
CC(=O)Nc1ccc2c(c1)C(=Nc1ccc(C)cc1)c1ccccc1-2	-	0	0	12.6µM	0	0
CCOc1cc(Br)c(/C=C2/C(=O)N(C)C(=S)N2CC(=O)OC)cc1OC	0	0	100	0	0	0
CC(C)S(=O)(=O)N1CCN(c2ccnc3cc(Cl)ccc23)CC1	0	0	0	0	0	0
COc1ccc(NC(=O)/C=C/c2ccc(OC(F)F)cc2)cn1	0	0	0	0	18.4µM	0
CN(CCOc1ccc(Cl)cc1)C(=O)c1ccccc1SCC(=O)N1CCCC1	0	0	0	0	13µM	0
CC1(C)CCC(=O)N2CC[C@H]3C[C@H](OC(=O)Nc4ccc5c(c4)OCO5)C[C@@H]1[C@H]32	-	0	0	0	0	11µM
Cc1nc(Nc2ccccc2F)c2oc3ccccc3c2n1	0	0	0	3.16µM	?	0
CC(C)[C@H](NC(=O)c1ccccc1Cl)C(=O)Nc1nc(-c2ccccn2)cs1	0	0	0	0	15µM	0
Cn1nnc2c(NCc3ccccc3Cl)ncnc21	-	0	-	0	-	-
Cc1cccc(/C=N/NC(=O)Cc2cccs2)c1	0	0	0	0	?	11.2µM
COc1cc(Cl)c(C)cc1NC(=O)c1nn(C)c2c1CSc1ccccc1-2	-	0	-	0	0	-
COc1ccc(C2Nc3ccccc3C(=O)N2CCCN(C)C)cc1COc1ccc(NC(C)=O)cc1 (stereo unspecified)	-	0	-	-	0	-
Cc1cccc(N2CCN(S(=O)(=O)c3cc(C(=O)Nc4ccccc4Cl)ccc3F)CC2)c1C	-	0	-	0	-	-
O=c1oc2c(-c3ccc([N+](=O)[O-])cc3)cc(O)cc2s1	0	0	0	22µM	0	0
O=C(NCc1ccccc1)c1cc(-c2ccco2)on1	?	0	0	0	0	11µM
N/C(=N\OC(=O)/C=C/c1ccccc1)c1ccc(Cl)cc1	0	0	0	0	0	0
Fc1ccc2cc(-c3ccsc3)ncc2c1	0	0	0	8.91µM	?	0
O=[N+]([O-])c1nn(-c2ccccc2)n(O)c1=NC1CCN(Cc2ccccc2)CC1	0	18.4µM	0	0	0	0
COCc1cc(C)nc2sc(C(=O)Nc3ccc(OC)cc3)c(N)c12	-	0	0	0	0	0
CC(=O)c1cccc(NC(=O)c2cc3ccccn3n2)c1	?	0	0	0	0	2.51µM
COc1cccc(-n2c(CCn3nc(C)c([N+](=O)[O-])c3C)n[nH]c2=S)c1	0	0	0	0	0	0
O=C(Nc1ccc(-c2cc(C(F)(F)F)nn2-c2ccccc2)cc1)c1cccc(F)c1	-	?	-	0	13µM	-
O=C(Nc1ccccc1)N1CCc2ccccc2C1	?	0	0	0	?	?
O=C(/C=C/c1ccccc1Cl)N1CCOCC1	0	0	0	0	0	0
Cc1ccccc1C(=O)NNC(=S)NC(=O)c1cccs1	?	?	0	0	15µM	0
O=C(Nc1ccccc1)Nc1ccc(-n2ccc(C(F)(F)F)n2)cc1	?	0	0	0	?	3.5µM
COc1ccc(CCNC(C)=O)cc1	0	0	0	0	0	0
